Laboratory results as given in PubChem BioAssay (Tox21).
Where “and” joins values, the source holds several entries; their conditions need not be identical. Equal values may be shown once. Inconclusive results are not listed. A structure can be active in one record and inactive in another. Calls of active or inactive are those of the source. Calls come from the whole dose curve; as a rule, active = well fitted curve in the direction sought with a large enough effect in the repeat runs; inconclusive = weak or mixed curves; inactive = no such curve, though single readings can be large; an effect the other way counts as inactive or inconclusive.

Assays:
[1] = A CellTox Green Cytotoxicity Assay to monitor cytotoxicity in HEK293 cells - 24 hour (AID 1224875); conditions: CellTox Green fluorescence; series mostly up to 76.8 µM; note: nearly all actives have a fitted effect of over 45% in size
How it was run: (§1)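 Fluorescence intensity, read at 0, 8, 16, 24, 32 and 40 h of compound treatment, reflected dye binding to DNA of dead HEK293 cells; compounds (23 nL, DMSO) were added 5 h after plating cells with reagent.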

[2] = A CellTox Green Cytotoxicity Assay to monitor cytotoxicity in HepG2 cells - 16 hour (AID 1224876); conditions: CellTox Green fluorescence; series mostly up to 76.8 µM; note: nearly all actives have a fitted effect of over 45% in size
How it was run: (§2)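 Using 1536-well format, dye-containing HepG2 suspension was seeded, allowed 5 h at 37 C/5% CO2, dosed by pintool with compounds, positive and negative controls, and imaged for fluorescence across 40 h.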

[3] = A CellTox Green Cytotoxicity Assay to monitor cytotoxicity in HepG2 cells - 24 hour (AID 1224878); conditions: CellTox Green fluorescence; series mostly up to 76.8 µM; note: nearly all actives have a fitted effect of over 45% in size
How it was run: as §2

[4] = A CellTox Green Cytotoxicity Assay to monitor cytotoxicity in HepG2 cells - 40 hour (AID 1224879); conditions: CellTox Green fluorescence; series mostly up to 76.8 µM; note: nearly all actives have a fitted effect of over 40% in size
How it was run: as §2

[5] = qHTS RealTime-Glo MT Cell Viability Assay in HEK293 cells - 0 hour (AID 1224880); conditions: RealTime-Glo luminescence; series mostly up to 76.8 µM; note: top concentration of the series differs between compounds; nearly all actives have a fitted effect of over 45% in size
How it was run: (§3)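 Viable HEK293 cells reduce a cell-permeant prosubstrate; the product diffuses out and is consumed by NanoLuc in the medium to give light. Compounds went in after a 5 h incubation and plates were read over the treatment course.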

[6] = A CellTox Green Cytotoxicity Assay to monitor cytotoxicity in HEK293 cells - 32 hour (AID 1224881); conditions: CellTox Green fluorescence; series mostly up to 76.8 µM; note: nearly all actives have a fitted effect of over 40% in size; note: potency is the fitted concentration of half-maximal effect
How it was run: as §1

[7] = A CellTox Green Cytotoxicity Assay to monitor cytotoxicity in HepG2 cells - 0 hour (AID 1224882); conditions: CellTox Green fluorescence; series mostly up to 76.8 µM; note: nearly all actives have a fitted effect of over 35% in size
How it was run: as §2

[8] = A CellTox Green Cytotoxicity Assay to monitor cytotoxicity in HepG2 cells - 32 hour (AID 1224883); conditions: CellTox Green fluorescence; series mostly up to 76.8 µM; note: nearly all actives have a fitted effect of over 50% in size
How it was run: as §2

[9] = A CellTox Green Cytotoxicity Assay to monitor cytotoxicity in HEK293 cells - 8 hour (AID 1224884); conditions: CellTox Green fluorescence; series mostly up to 76.8 µM; note: nearly all actives have a fitted effect of over 35% in size; note: potency is the fitted concentration of half-maximal effect
How it was run: as §1

[10] = qHTS RealTime-Glo MT Cell Viability Assay in HepG2 cells - 16 hour (AID 1224885); conditions: RealTime-Glo luminescence; series mostly up to 76.8 µM; note: nearly all actives have a fitted effect of over 50% in size
How it was run: (§4)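 HepG2 cells (600/well) were dispensed with RealTime-Glo reagents, incubated 5 h at 37 °C, then treated with compounds in DMSO for up to 40 h. Nonlytic NanoLuc luminescence reflecting viable cells was read at each stated time point.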

[11] = qHTS RealTime-Glo MT Cell Viability Assay in HEK293 cells - 24 hour (AID 1224886); conditions: RealTime-Glo luminescence; series mostly up to 76.8 µM; note: top concentration of the series differs between compounds; nearly all actives have a fitted effect of over 50% in size
How it was run: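 HEK293 cells seeded with NanoLuc/prosubstrate reagent, rested 5 h at 37 C, then dosed and kept at 37 C up to 40 h. Nonlytic real-time luminescence from viable cells read at 0, 8, 16, 24, 32 and 40 h.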

[12] = A CellTox Green Cytotoxicity Assay to monitor cytotoxicity in HEK293 cells - 16 hour (AID 1224888); conditions: CellTox Green fluorescence; series mostly up to 76.8 µM; note: nearly all actives have a fitted effect of over 35% in size
How it was run: as §1

[13] = qHTS RealTime-Glo MT Cell Viability Assay in HepG2 cells - 0 hour (AID 1224889); conditions: RealTime-Glo luminescence; series mostly up to 76.8 µM; note: nearly all actives have a fitted effect of over 50% in size
How it was run: as §4

[14] = A CellTox Green Cytotoxicity Assay to monitor cytotoxicity in HepG2 cells - 8 hour (AID 1224890); conditions: CellTox Green fluorescence; series mostly up to 76.8 µM; note: nearly all actives have a fitted effect of over 45% in size
How it was run: as §2

[15] = qHTS assay to identify small molecule antagonists of the estrogen receptor alpha (ER-alpha) signaling pathway using the BG1 cell line in the presence of 0.1 nM 17-beta-estradiol - cell viability counter screen (AID 1259241); conditions: VM7Luc4E2 (BG1) viability, CellTiter-Fluor protease, 22 h, 0.1 nM estradiol agonist added; series mostly up to 92.4 µM; note: nearly all actives have a fitted effect of over 40% in size
How it was run: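 Measures cytotoxicity alongside the ER-alpha antagonist readout: VM7Luc4E2 cells, charcoal-stripped serum, 0.1 nM 17beta-estradiol final, 22 hr compound incubation at 37C, CellTiter-Fluor fluorescence.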

[16] = molecular target: Androgen receptor (Homo sapiens) (UniProt P10275); experiment: qHTS assay to identify small molecule antagonists of the androgen receptor (AR) signaling pathway using the MDA cell line in the presence of 0.5 nM R1881 (AID 1259243); conditions: MDA-kb2 MMTV-luciferase, R1881 0.5 nM, 16 h; series mostly up to 92.4 µM; note: nearly all actives have a fitted effect of over 50% in size
How it was run: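 Reporter cells cultured without CO2 receive test chemicals, then 0.5 nM R1881 final; after 16 hr at 37C, ONE-Glo is added and light output recorded.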

[17] = molecular target: Estrogen receptor (Homo sapiens) (UniProt P03372); experiment: qHTS assay to identify small molecule antagonists of the estrogen receptor alpha (ER-alpha) signaling pathway using the BG1 cell line in the presence of 0.1 nM 17-beta-estradiol (AID 1259244); conditions: VM7Luc4E2 (BG1) ERE-luciferase, antagonist mode, 0.1 nM E2, 22 h; series mostly up to 92.4 µM; note: nearly all actives have a fitted effect of over 50% in size
How it was run: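 Estradiol at 0.1 nM (final) stimulates the endogenous ER-alpha of VM7Luc4E2 cells carrying an ERE-driven luciferase; compounds are co-incubated 22 h at 37C and luciferase output quantified by luminescence.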

[18] = qHTS RealTime-Glo MT Cell Viability Assay in HEK293 cells - 8 hour (AID 1224887); conditions: RealTime-Glo luminescence; series mostly up to 76.8 µM
How it was run: as §3

[19] = qHTS assay to identify small molecule antagonists of the androgen receptor (AR) signaling pathway using the MDA cell line in the presence of 0.5 nM R1881 - cell viability counter screen (AID 1259242); conditions: MDA-kb2 viability, CellTiter-Fluor protease fluorescence, 16 h; series mostly up to 92.4 µM; note: nearly all actives have a fitted effect of over 45% in size
How it was run: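 Viability of MDA-kb2 cells was multiplexed with the luciferase AR readout; after 16 hr with compounds and R1881 at 0.5 nM final, CellTiter-Fluor fluorescence was recorded.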

[20] = qHTS RealTime-Glo MT Cell Viability Assay in HepG2 cells - 32 hour (AID 1224877); conditions: RealTime-Glo luminescence; series mostly up to 76.8 µM; note: nearly all actives have a fitted effect of over 55% in size
How it was run: as §4
% is set by controls: 0 for no effect and ±100 for the full control effect.

Chain of Androgen receptor (Homo sapiens) (P10275 whole entry, looked up): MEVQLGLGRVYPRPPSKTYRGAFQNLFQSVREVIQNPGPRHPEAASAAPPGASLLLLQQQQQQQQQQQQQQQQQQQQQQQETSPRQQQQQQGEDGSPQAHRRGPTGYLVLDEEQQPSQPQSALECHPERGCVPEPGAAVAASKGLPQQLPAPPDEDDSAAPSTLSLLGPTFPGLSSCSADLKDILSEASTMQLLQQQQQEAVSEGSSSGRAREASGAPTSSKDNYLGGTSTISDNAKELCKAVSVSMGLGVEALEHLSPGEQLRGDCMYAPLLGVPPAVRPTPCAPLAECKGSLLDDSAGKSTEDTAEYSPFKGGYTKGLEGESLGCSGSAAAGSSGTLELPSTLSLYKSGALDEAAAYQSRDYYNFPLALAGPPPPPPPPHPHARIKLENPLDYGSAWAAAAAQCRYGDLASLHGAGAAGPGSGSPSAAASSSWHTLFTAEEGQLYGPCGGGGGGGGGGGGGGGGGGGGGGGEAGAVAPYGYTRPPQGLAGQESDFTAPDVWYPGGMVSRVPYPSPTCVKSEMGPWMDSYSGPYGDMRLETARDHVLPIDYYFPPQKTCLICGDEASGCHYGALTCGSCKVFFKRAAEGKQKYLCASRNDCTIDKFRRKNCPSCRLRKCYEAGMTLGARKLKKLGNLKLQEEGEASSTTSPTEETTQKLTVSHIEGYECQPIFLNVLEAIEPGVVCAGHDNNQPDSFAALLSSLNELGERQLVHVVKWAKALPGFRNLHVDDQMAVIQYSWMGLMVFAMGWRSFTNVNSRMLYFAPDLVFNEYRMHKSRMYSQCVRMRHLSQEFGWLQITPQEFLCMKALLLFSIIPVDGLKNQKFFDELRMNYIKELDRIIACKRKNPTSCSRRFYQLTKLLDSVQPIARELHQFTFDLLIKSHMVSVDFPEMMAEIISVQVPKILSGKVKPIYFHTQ
Chain of Estrogen receptor (Homo sapiens) (P03372 whole entry, looked up): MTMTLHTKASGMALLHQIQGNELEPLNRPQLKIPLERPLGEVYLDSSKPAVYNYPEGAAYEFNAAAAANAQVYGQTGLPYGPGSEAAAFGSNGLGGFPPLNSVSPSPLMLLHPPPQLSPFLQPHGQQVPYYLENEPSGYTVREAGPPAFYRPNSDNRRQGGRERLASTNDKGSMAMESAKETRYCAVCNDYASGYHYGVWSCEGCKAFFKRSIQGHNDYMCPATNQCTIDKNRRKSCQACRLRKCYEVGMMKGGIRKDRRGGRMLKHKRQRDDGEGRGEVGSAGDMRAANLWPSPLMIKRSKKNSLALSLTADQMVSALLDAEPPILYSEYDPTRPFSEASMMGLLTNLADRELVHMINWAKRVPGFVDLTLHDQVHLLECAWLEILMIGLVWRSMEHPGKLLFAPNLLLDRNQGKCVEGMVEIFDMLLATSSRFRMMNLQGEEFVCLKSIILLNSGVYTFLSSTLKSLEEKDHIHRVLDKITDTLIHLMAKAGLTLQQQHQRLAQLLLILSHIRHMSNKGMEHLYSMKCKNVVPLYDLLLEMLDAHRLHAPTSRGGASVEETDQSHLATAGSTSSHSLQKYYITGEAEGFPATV

CCCCN(CC)C(=O)SCCC
inactive: Potency [1] | Potency [2] | Potency [3] | Potency [4] | outcome [5] | Potency [6] | Potency [7] | Potency [8] | Potency [9] | outcome [10] | Potency [11] | Potency [12] | outcome [13] | Potency [14] | Potency [15] | Potency [16] | Potency [17]

Cc1[nH]c(=O)n(C(C)(C)C)c(=O)c1Cl
inactive: Potency [1] | Potency [2] | Potency [3] | Potency [4] | outcome [5] | Potency [6] | Potency [7] | Potency [8] | Potency [9] | outcome [10] | Potency [11] | outcome [18] | Potency [12] | outcome [13] | Potency [14] | Potency [15] | Potency [16] | Potency [17]

O=Cc1cccc(Oc2ccccc2)c1
inactive: Potency [1] | Potency [2] | Potency [3] | Potency [4] | outcome [5] | Potency [6] | Potency [7] | Potency [8] | Potency [9] | outcome [10] | Potency [11] | outcome [18] | Potency [12] | outcome [13] | Potency [14] | Potency [15] | outcome [19] | Potency [17]

CC(C)NC(=O)N1CC(=O)N(c2cc(Cl)cc(Cl)c2)C1=O
inactive: Potency [1] | Potency [2] | Potency [3] | Potency [4] | outcome [5] | Potency [6] | Potency [7] | Potency [8] | Potency [9] | outcome [10] | Potency [11] | outcome [18] | Potency [12] | outcome [13] | Potency [14] | Potency [15] | outcome [19] | Potency [17]

CCOC(=O)c1ccccc1C(=O)OCC
inactive: Potency [1] | Potency [2] | Potency [3] | Potency [4] | outcome [5] | Potency [6] | Potency [7] | Potency [8] | Potency [9] | outcome [10] | Potency [11] | outcome [18] | Potency [12] | outcome [13] | Potency [14] | Potency [15] | outcome [19] | Potency [17]

CNC(=O)Oc1ccccc1OC(C)C
inactive: Potency [1] | Potency [2] | Potency [3] | Potency [4] | outcome [5] | Potency [6] | Potency [7] | Potency [8] | Potency [9] | outcome [10] | Potency [11] | outcome [18] | Potency [12] | outcome [13] | Potency [14] | Potency [15] | outcome [19] | Potency [17]

C=C(C)CCl
inactive: Potency [1] | Potency [2] | Potency [3] | Potency [4] | outcome [5] | Potency [6] | Potency [7] | Potency [8] | Potency [9] | outcome [10] | activity change, negative = cytotoxicity [11] 6.36% [at 6.97 µM] | Potency [12] | outcome [13] | Potency [14] | Potency [15] | Potency [16] | Potency [17]

c1cc2c3c(cccc3c1)CC2
inactive and 49 µM (active): Potency [6] | Potency [9]
inactive: Potency [2] | outcome [20] | Potency [3] | Potency [4] | outcome [5] | Potency [7] | Potency [8] | outcome [10] | Potency [11] | outcome [18] | outcome [13] | Potency [14] | Potency [15] | Potency [16] | Potency [17]

CC(=O)C=C(C)C
inactive: Potency [1] | Potency [2] | Potency [3] | Potency [4] | outcome [5] | Potency [6] | Potency [7] | Potency [8] | Potency [9] | outcome [10] | Potency [11] | Potency [12] | outcome [13] | Potency [14] | Potency [15] | outcome [19] | Potency [17]

O=NN1CCCCCCC1
inactive: Potency [1] | Potency [2] | Potency [3] | Potency [4] | outcome [5] | Potency [6] | Potency [7] | Potency [8] | Potency [9] | outcome [10] | Potency [11] | outcome [18] | Potency [12] | outcome [13] | Potency [14] | Potency [15] | outcome [19] | Potency [17]

CCN(CC)c1ccccc1
inactive: Potency [1] | Potency [2] | Potency [3] | Potency [4] | outcome [5] | Potency [6] | Potency [7] | Potency [8] | Potency [9] | outcome [10] | Potency [11] | Potency [12] | outcome [13] | Potency [14] | Potency [15] | Potency [16] | Potency [17]
